± gives the standard deviation.
Test system: MILI (PIWIL2) piRISC loaded with piRNA #1 (26 nt)
Assay: pre-steady-state target cleavage rate (min^-1); guide: piRNA #1 5'p-UGAGGUAGUAGGUUGUAUAGUAUCCA; MIWI and MILI are mouse PIWI proteins and EfPiwi is from a freshwater sponge; tags in brackets are library labels; higher = faster piRNA-guided slicing of the target
Settings: auxiliary factor: 500 nM mouse GTSF1
Procedure, shortened: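 Three pooled Cleave-'n-Seq trials supplied the data, with k3 capped at 0.0001 min^-1. In each, […] transcribed, DNA-blocked target RNA library and 1 nM active affinity-purified piRISC with one synthetic guide reacted in HEPES–potassium acetate buffer at 33 °C for 0–8 or 0–960 min, with or without 500 nM GTSF1 partner protein. Uncleaved targets were sequenced and normalised to depth and to weakly complementary targets. A burst-and-steady-state fit provided the pre-steady-state cleavage rate.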
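Further: 1 nM active piRISC with 0.1 nM target library at 33 °C single turnover.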

Sequence | pre-steady-state target cleavage rate
GGAGACCUAUGUUUACAUCCUACUACCUCA | 0.0197 ± 0.0031
GGAGACCAUACAAUACAACCUACAACCUCA | 0.136 ± 0.014
GGAGACCUAUGAAUACUACCUACUACCACA | 0.00343 ± 0.0025
GGAGACCAUACUAAACAACCAACUACCUCA | 0.00724 ± 0.003
GGAGACCUAUGUAUACAACGUACUUCCUCA | 0.0105 ± 0.0026
GGAGACCUAUGAUUACAUCCUACAACCUCA | 0.00871 ± 0.0027
GGAGACCAUACUAUACAACCUACUUCCACA | 0.0785 ± 0.018
GGAGACCUAUCUAUACUUCCUACUACCUCA | 0.054 ± 0.013
GGAGACCUUACUAUACAACCUACCACCUCA | 0.118 ± 0.015
GGAGACCAUACUAUUCUACCUACUACCUCA | 0.178 ± 0.017
GGAGACCUUACUAUAUCAACCUACUACCUCA | 0.0609 ± 0.0086
GGAGACCUUACUAUACUACCUACUUCCUCA | 0.119 ± 0.019
GGAGACCUAACUAUAGAACCUACUACCACA | 0.0663 ± 0.019
GGAGACCUAACUAUACAACCUACUAGCACA | 0.00779 ± 0.0065
GGAGACCUUAGUAUAGAACCUACUACCUCA | 0.0876 ± 0.013
GGAGACGAUACUAUACAUCCUACUUCCUCA | 0.157 ± 0.028
GGAGACCUAUGAAUACAACCUACUUCCUCA | 0.00371 ± 0.0019
GGAGACCUAUCUAUACAAGCUUCUACCUCA | 0.0321 ± 0.0061
GGAGACCUAUGAUAAGCAACCUACUACCUCA | 0.00516 ± 0.0031
GGAGACCUAUGAAUACCACCUACUACCUCA | 0.00372 ± 0.0036

Sequence | pre-steady-state target cleavage rate
GGAGACCUAUGAUAACAUCCUACUUCCUCA | 0.00421 ± 0.0027
GGAGACCAUACUAAACAUCCUACUACCUCA | 0.272 ± 0.022
GGAGACGAUACAAUAGAACCUACUACCUCA | 0.178 ± 0.014
GGAGACCUAACUAUAGUUCCUACUACCUCA | 0.0706 ± 0.013
GGAGAGGAUACUAUACUACCUACUACGUCA | 0.0806 ± 0.01
GGAGACCUAACUUUACAACCUACAACCUCA | 0.0823 ± 0.027
GGAGUGGAUACUUUACAACCUACUACCUGA | 0.0844 ± 0.011
GGAGACGUUACUAUACAACCUACUUCCUCA | 0.0496 ± 0.013
GGAGACCUUACUAAACAACCUACAACCUCA | 0.178 ± 0.025
GGAGACCUAACUAUACAAGCUACUACGUCA | 0.152 ± 0.033
GGAGACGAUAGUAUACAACCUACUACCUCA | 0.147 ± 0.011
GGAGACCUAUCUAUACAACCUACAACCACA | 0.0576 ± 0.014
GGAGACCUUAUAUACAACCUACUACCUCA | 0.0314 ± 0.0072
GGAGACCUAACUAUAGCAACCUACUACCUCA | 0.0973 ± 0.023
GGAGACCUAUGAAUACAACCUACUACUCUCA | 0.00959 ± 0.002
GGAGACCUAUGUAUACAUCCUAGUACCUCA | 0.015 ± 0.0049
GGAGACCUAUGUAUACAACGUACUACCACA | 0.00942 ± 0.003
GGAGACCAUACAAUACAACCUAGUACCUCA | 0.0587 ± 0.011
GGAGACCUAACUUUACAACCUACUAGCUCA | 0.0363 ± 0.017
GGAGACCUAUGUAUACAACCGUACUACCUCA | 0.00758 ± 0.0041

From the supplement of paper PMC10338343
